Activity calls are given as the source filed them. Unless noted, the rule behind the calls is not given here.
Assays:
[1] = test system: Wnt5a (protein binding on small-molecule microarray); assay: small molecules binding Wnt5a protein – biophysical, small-molecule microarray, 635/667 nm fluorescence, primary screen (AID 1142); conditions: 635 nm fluorescence, higher = more signal;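 note: fluorescence read at 667 nm with signal to noise per printed feature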
[2] = ATP-based viability of Huh7 replicon cells – cell-based, CellTiter-Glo luminescence, basal, 48 h, cytotoxicity control for HCV replication inhibitor project, primary screen (AID 1143); conditions: higher = more signal, called active from +8 up or from −8 down;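 note: Huh7 hepatoma cells carrying a hepatitis C replication reporter with no stimulus; test concentration not given here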
[3] = Pseudomonas biofilm growth suppression – PAO1 strain, BacTiter-Glo luminescence, LB-PBS, primary screen (AID 1144); conditions: P. aeruginosa PAO1 biofilm, 12 h, higher = more signal
[4] = basal CRE-LacZ reporter activity in PC12 – cell-based, unstimulated, primary screen (AID 1145); conditions: no forskolin, luminescence, 4.5 h, higher = more signal, called active from +8 up or from −8 down
[5] = forskolin-driven CRE-LacZ activity in PC12 – cell-based, CRE-LacZ reporter, forskolin-stimulated, primary screen (AID 1146); conditions: luminescence, 4.5 h, higher = more signal, called active from +8 up or from −8 down;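 note: PC12 cells with 6xCRE LacZ reporter stimulated by forskolin 10 µM; beta-galactosidase reporter signal reflecting CREB driven transcription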
[6] = target: Streptavidin (Streptomyces avidinii) (UniProt P22629); assay: compounds binding control protein streptavidin – biophysical, small-molecule microarray, 635/667 nm fluorescence, artefact control for SMM compound annotation, primary screen (AID 1147); conditions: higher = more signal;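 note: signal reflects streptavidin binding to arrayed compounds as a control protein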
Streptavidin (Streptomyces avidinii), sequence (P22629 whole entry, looked up): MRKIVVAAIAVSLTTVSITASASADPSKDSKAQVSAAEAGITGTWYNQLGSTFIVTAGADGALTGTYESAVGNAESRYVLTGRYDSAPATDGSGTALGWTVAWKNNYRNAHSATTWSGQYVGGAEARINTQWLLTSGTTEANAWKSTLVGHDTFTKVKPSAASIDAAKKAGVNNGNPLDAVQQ

[7] = probe aInhba binding on compound microarray – biochemical, small-molecule microarray, 635/667 nm fluorescence, primary screen (AID 1148); conditions: higher = more signal;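 note: score merges 667nm spot fluorescence with signal-to-noise for antibody binding to printed compounds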
Torsin-1A (Homo sapiens) [8] = target: Torsin-1A (Homo sapiens) (UniProt O14656); assay: TOR1A wild-type binding on microarray – cell lysate, small-molecule microarray, lysate, 635/667 nm, primary screen (AID 1149); conditions: COS7 hTOR1A-WT lysate, 635 nm fluorescence, higher = more signal
Torsin-1A (Homo sapiens), sequence (O14656 whole entry, looked up): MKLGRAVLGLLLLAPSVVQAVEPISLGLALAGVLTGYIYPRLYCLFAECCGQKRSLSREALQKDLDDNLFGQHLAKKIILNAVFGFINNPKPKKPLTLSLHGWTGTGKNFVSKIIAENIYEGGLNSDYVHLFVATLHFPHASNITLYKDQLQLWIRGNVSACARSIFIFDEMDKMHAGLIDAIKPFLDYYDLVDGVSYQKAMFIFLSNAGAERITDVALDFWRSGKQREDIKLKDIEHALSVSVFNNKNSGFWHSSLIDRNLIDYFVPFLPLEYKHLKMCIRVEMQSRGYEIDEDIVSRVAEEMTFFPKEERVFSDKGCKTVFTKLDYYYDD

Torsin-1A (Homo sapiens) [9] = target: Torsin-1A (Homo sapiens) (UniProt O14656); assay: torsin A mutant lysate binding on microarrays – cell lysate, small-molecule microarray, COS7 lysate, 635/667 nm fluorescence, primary screen (AID 1150); conditions: COS7 hTOR1A mutant lysate, 635 nm fluorescence, higher = more signal;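 note: score pools 667 nm emission and signal to noise measuring lysate protein binding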
[10] = test system: Sonic hedgehog protein (Shh); assay: Sonic hedgehog microarray binding compounds – biochemical, small-molecule microarray, 635/667 nm fluorescence, primary screen (AID 1151); conditions: 635 nm fluorescence, higher = more signal;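 note: Shh protein binding to compounds spotted on small-molecule microarray slides; score combines spot fluorescence intensity with signal-to-noise across triplicate slides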
[11] = optical density shifts of acrAB sulA E. coli – strain DRC41, OD650, 48 h, E. coli filamentation inducer project, primary screen (AID 1152); conditions: higher = more signal, called active from +8 up or from −8 down;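 note: E. coli MC1000 strain DRC41 lacking acrAB efflux pump and sulA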
[12] = probe aLefty1 binding on compound microarray – biochemical, small-molecule microarray, 635/667 nm fluorescence, primary screen (AID 1153); conditions: higher = more signal;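 note: score merges spot fluorescence with signal-to-noise ratio from the scanned slide images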
[13] = plasmodial surface anion channel blockers, osmotic lysis – cell-based, P. falciparum Indochina, OD700, 1 h, primary screen (AID 1154); conditions: P. falciparum Indochina infected RBC osmotic lysis, higher = more signal, called active from +8 up or from −8 down
[14] = plasmodial surface anion channel blockers, osmotic lysis – cell-based, P. falciparum Indochina, OD700, 2 h, primary screen (AID 1155);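 note: lysis reports solute entry through the parasite surface anion channel PSAC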; conditions: P. falciparum Indochina infected erythrocytes, higher = more signal, called active from +8 up or from −8 down
[15] = changes in parasitized red cell lysis, either direction – P. falciparum Indochina, OD700, 3 h, PSAC antagonist project, primary screen (AID 1156); conditions: P. falciparum-infected erythrocytes, osmotic lysis, higher = more signal, called active from +8 up or from −8 down
[16] = plasmodial surface anion channel blockers, osmotic lysis – cell-based, P. falciparum Indochina, OD700, 18 h, primary screen (AID 1157); conditions: P. falciparum Indochina infected erythrocytes, osmotic lysis OD700, 18 h; higher = more signal, called active from +8 up or from −8 down
[17] = S6 kinase pathway phospho-S6 level changes – cell-based, A549, cytoblot, luminescence, serum-stimulated, primary screen (AID 1158); conditions: 5 h, higher = more signal;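 note: serum-stimulated A549 lung adenocarcinoma cells; signal is phosphorylated S6 detected by cytoblot immunostaining with HRP secondary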
[18] = target: NADPH oxidase 2 (Homo sapiens) (UniProt P04839); assay: compounds shifting NOX2 Amplex Red fluorescence – cell-based, HEK293-NOX2, PMA-stimulated, NOX inhibitor project, primary screen (AID 1159); conditions: 45 min, higher = more signal, called active from +8 up or from −8 down; note: test concentration not given here
NADPH oxidase 2 (Homo sapiens), sequence (P04839 whole entry, looked up): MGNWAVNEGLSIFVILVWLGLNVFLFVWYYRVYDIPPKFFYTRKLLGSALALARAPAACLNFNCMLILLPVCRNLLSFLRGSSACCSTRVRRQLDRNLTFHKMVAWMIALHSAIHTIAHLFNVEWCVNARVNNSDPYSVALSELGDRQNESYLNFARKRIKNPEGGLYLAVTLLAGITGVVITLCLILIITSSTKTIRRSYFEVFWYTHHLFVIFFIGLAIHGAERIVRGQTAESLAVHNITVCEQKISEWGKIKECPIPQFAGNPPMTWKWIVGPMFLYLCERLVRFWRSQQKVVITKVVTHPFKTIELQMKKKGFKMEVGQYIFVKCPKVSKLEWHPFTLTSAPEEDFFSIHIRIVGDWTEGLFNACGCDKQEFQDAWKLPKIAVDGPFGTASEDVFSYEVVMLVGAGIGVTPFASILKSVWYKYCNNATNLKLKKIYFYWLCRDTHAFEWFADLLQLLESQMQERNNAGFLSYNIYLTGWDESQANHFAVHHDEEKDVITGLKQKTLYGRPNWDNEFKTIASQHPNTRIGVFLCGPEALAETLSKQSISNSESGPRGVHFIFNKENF

[19] = target: NADPH oxidase 4 (Homo sapiens) (UniProt Q9NPH5); assay: compounds shifting NOX4 Amplex Red fluorescence – cell-based, HEK293-NOX4, tetracycline-induced, NOX inhibitor project, primary screen (AID 1160); conditions: HEK293-NOX4, Amplex Red H2O2 fluorescence, 45 min; higher = more signal, called active from +8 up or from −8 down
NADPH oxidase 4 (Homo sapiens), sequence (Q9NPH5 whole entry, looked up): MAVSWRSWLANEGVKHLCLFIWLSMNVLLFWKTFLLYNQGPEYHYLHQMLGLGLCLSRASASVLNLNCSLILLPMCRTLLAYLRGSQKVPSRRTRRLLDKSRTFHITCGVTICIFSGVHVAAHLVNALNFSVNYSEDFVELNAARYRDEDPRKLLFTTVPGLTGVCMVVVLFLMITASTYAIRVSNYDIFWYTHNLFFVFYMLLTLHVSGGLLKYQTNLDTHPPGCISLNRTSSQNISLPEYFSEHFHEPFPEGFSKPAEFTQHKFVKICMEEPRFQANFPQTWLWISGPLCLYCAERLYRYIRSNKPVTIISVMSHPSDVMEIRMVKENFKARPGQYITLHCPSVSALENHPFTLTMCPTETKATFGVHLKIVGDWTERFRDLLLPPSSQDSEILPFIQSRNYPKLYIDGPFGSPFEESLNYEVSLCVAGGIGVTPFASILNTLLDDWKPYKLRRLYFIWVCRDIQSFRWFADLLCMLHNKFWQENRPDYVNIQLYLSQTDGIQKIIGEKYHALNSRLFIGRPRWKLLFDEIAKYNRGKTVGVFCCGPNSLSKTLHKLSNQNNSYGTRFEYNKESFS

[20] = target: NADPH oxidase 5 (Homo sapiens) (UniProt Q96PH1); assay: compounds shifting NOX5 Amplex Red fluorescence – cell-based, HEK293-NOX5, NOX inhibitor project, primary screen (AID 1161); conditions: HEK293-NOX5, ionomycin, 45 min, higher = more signal
NADPH oxidase 5 (Homo sapiens), sequence (Q96PH1 whole entry, looked up): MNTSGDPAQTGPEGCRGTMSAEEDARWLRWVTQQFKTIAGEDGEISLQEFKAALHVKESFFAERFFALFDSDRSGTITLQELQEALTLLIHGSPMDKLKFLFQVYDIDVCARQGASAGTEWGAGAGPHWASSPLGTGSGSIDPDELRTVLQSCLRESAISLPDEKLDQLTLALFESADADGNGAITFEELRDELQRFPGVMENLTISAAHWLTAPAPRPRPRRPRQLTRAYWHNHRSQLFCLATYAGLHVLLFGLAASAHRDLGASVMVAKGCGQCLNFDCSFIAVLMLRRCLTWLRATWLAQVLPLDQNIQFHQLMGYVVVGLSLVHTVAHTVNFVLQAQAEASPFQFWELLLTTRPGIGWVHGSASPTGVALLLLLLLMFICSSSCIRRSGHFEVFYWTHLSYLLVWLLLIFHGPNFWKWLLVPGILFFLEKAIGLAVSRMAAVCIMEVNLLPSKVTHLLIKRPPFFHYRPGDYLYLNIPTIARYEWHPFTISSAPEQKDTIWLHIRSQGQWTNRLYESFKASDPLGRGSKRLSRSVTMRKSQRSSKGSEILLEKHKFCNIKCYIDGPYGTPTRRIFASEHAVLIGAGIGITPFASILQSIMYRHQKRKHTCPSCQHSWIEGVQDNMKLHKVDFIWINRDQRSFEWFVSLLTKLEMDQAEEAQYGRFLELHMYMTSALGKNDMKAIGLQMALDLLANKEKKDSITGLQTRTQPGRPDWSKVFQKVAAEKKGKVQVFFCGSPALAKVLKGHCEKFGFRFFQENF

SMILES	composite z-score [1]	z-score [2]	z-score [3]	z-score [4]	z-score [5]	composite z-score [6]	composite z-score [7]	composite z-score (Torsin-1A (Homo sapiens) [8])	composite z-score (Torsin-1A (Homo sapiens) [9])	composite z-score [10]	z-score [11]	composite z-score [12]	z-score [13]	z-score [14]	z-score [15]	z-score [16]	z-score [17]	z-score [18]	z-score [19]	z-score [20]
CN(C)CCCCCCNC(=O)[C@@H]1C[C@@H]2C(=O)NCC(=O)N2[C@@H]1c1cccc(OCCO)c1	1.21	0.105 (inactive)	-0.418 (inactive)	-0.549 (inactive)	-0.832 (inactive)	0.312	0.105	1.14	2.07	1.64	0.492 (inactive)	0.169	2.11 (inactive)	0.109 (inactive)	2.28 (inactive)	0.253 (inactive)	0.0964	0.438 (inactive)	0.611 (inactive)	0.6
C#C[C@H](O[Si](C#CCCCCCC)(C(C)C)C(C)C)c1ccccc1	-0.348	-0.0715 (inactive)	0.0625 (inactive)	0.353 (inactive)	0.262 (inactive)	-0.0246	-0.17	0.236	0.0769	-0.102	0.79 (inactive)	-0.468	0.486 (inactive)	-0.227 (inactive)	-0.177 (inactive)	0.433 (inactive)	0.482	-1.09 (inactive)	-0.782 (inactive)	-1.97
O=C1OCCC/C=C\[C@H]2OC34C=CCN(CCN5CCOCC5)C(=O)[C@H]3N(CCO)C(=O)[C@@H]4C12 (stereo not given in full)	-0.425	0.364 (inactive)	0.145 (inactive)	-0.342 (inactive)	0.0806 (inactive)	-0.671	-0.203	-0.176	-0.506	-0.703	0.216 (inactive)	-0.231	0.588 (inactive)	0.921 (inactive)	0.723 (inactive)	0.382 (inactive)	-0.364	0.61 (inactive)	-0.342 (inactive)	0.494
COc1cc(NN2C(C(O)c3ccccc3)C=CC3C(=O)N(c4ccccc4)C(=O)C32)cc(OC)c1OC (stereo not given)	0.421	-3.47 (inactive)	-0.525 (inactive)	0.433 (inactive)	-0.557 (inactive)	0.148	0.0829	0.179	0.989	0.89	-0.26 (inactive)	0.644	1.38 (inactive)	0.0862 (inactive)	0.86 (inactive)	-0.325 (inactive)	0.838	-3.61 (inactive)	-4.63 (inactive)	-7.16
CC(C)(C)OC(=O)CC[C@@]1(C(=O)N2CCOCC2)N=C(c2ccc(OCCCO)cc2)O[C@@H]1c1ccccc1N=[N+]=[N-]	1.23	-1.61 (inactive)	0.321 (inactive)	0.0686 (inactive)	-0.713 (inactive)	1.93	0.27	0.802	1.11	0.535	1.96 (inactive)	0.394	30.9 (active)	28.1 (active)	1.09 (inactive)	7.36 (inactive)	-0.242	-3.49 (inactive)	0.71 (inactive)	-2.04
CN1C(=O)C2C=CC(C(O)C(c3ccccc3)c3ccccc3)N(Nc3ccccc3)C2C1=O (stereo not given)	0.35	-1.91 (inactive)	-0.437 (inactive)	-0.14 (inactive)	0.574 (inactive)	1.49	0.0857	0.096	0.585	0.424	-2.34 (inactive)	0.516	1.63 (inactive)	2.15 (inactive)	0.742 (inactive)	1.12 (inactive)	-0.946	-1.39 (inactive)	-4.91 (inactive)	-2.44
CCCNC(=O)[C@@]1(C)c2ccccc2C(=O)N(C(C)C)[C@H]1c1ccc(CO)cc1	0.182	-4.29 (inactive)	-0.744 (inactive)	0.0279 (inactive)	0.155 (inactive)	-0.586	-0.0791	0.398	-0.435	-0.946	-0.374 (inactive)	0.0371	4.24 (inactive)	-0.445 (inactive)	2.44 (inactive)	-0.804 (inactive)	2.12	-2.39 (inactive)	-2.3 (inactive)	-3.6
O=C1OCC=C[C@H]2OC34C=CCN(c5ccc6ccccc6c5)C(=O)[C@H]3N(CCO)C(=O)[C@@H]4[C@@H]12 (stereo not given in full)	-1.26	-0.168 (inactive)	1.89 (inactive)	1.14 (inactive)	0.492 (inactive)	-0.74	-0.0427	-2.04	-2.02	-0.25	-0.773 (inactive)	0.235	1.33 (inactive)	0.796 (inactive)	0.547 (inactive)	0.552 (inactive)	-0.572	1.53 (inactive)	1.05 (inactive)	1.46
COc1ccc([Si](C)(C)[C@@H]2[C@@H](CCO)O[C@]3(C(=O)N(Cc4cccc(N(C=O)c5ccccc5)c4)c4ccccc43)[C@H]2C)cc1	-0.0398	-7.17 (inactive)	0.465 (inactive)	7.39 (inactive)	-0.671 (inactive)	0.156	0.0543	0.0905	-0.004	0.98	0.313 (inactive)	0.0811	4.07 (inactive)	0.49 (inactive)	2.32 (inactive)	-1.17 (inactive)	0.62	0.773 (inactive)	-0.249 (inactive)	-0.78
O=C1O[C@H](c2ccccc2)[C@H](c2ccccc2)N2[C@H]1[C@@H](C(=O)NC[C@H](O)c1ccccc1)[C@]1(C(=O)Nc3ccc(C#CC4(O)CCCCCC4)cc31)[C@H]2c1ccccc1OCCO	1.21	-5.52 (inactive)	-0.52 (inactive)	-0.325 (inactive)	-0.349 (inactive)	-0.428	0.214	0.644	1.08	0.877	0.0511 (inactive)	0.701	3.8 (inactive)	2.21 (inactive)	-0.957 (inactive)	2.07 (inactive)	-0.0056	0.65 (inactive)	0.267 (inactive)	1.39
COCCOC(=O)N1C(=O)[C@@]2(c3cc(C#CC4=CCCCC4)ccc31)[C@H](c1ccc(OCCO)cc1)N1[C@H](c3ccccc3)[C@H](c3ccccc3)OC(=O)[C@H]1[C@@H]2C(=O)Nc1nc2ccccc2s1	0.329	-3.52 (inactive)	-2.45 (inactive)	-1.16 (inactive)	-0.482 (inactive)	1.27	-0.0178	-0.0779	0.394	0.911	2.88 (inactive)	0.114	2.35 (inactive)	0.922 (inactive)	-0.419 (inactive)	1.83 (inactive)	1.24	0.821 (inactive)	0.824 (inactive)	1.35
CC1CC/C=C\[C@H]2OC34C=CCN(Cn5nnc6ccccc65)C(=O)[C@H]3N(CCCO)C(=O)[C@@H]4C2C(=O)O1 (stereo not given in full)	-0.595	-0.382 (inactive)	-0.281 (inactive)	-0.212 (inactive)	-0.759 (inactive)	-0.958	-0.157	-1.89	-1.33	0.0837	1.29 (inactive)	0.0445	0.935 (inactive)	0.563 (inactive)	-0.264 (inactive)	0.554 (inactive)	0.114	0.923 (inactive)	-1.82 (inactive)	1.4
C=CCC(OC(C)=O)[C@@H]1[C@@H](N(Cc2cc3ccccc3o2)C(=O)c2ccc(-c3ccccc3)cc2)c2cc(OCCCO)ccc2N1C(=O)Cc1ccc2ccccc2c1 (stereo not given in full)	-0.172	0.0758 (inactive)	0.19 (inactive)	1.85 (inactive)	0.874 (inactive)	0.0693	0.0963	-0.635	-0.0864	-0.076	-0.0233 (inactive)	-0.0984	0.574 (inactive)	-0.344 (inactive)	-0.145 (inactive)	0.26 (inactive)	0.233	0.972 (inactive)	-0.906 (inactive)	1.53
Cn1c2c(c3ccccc31)C(=O)C1NC2C=CC1(C)C(=O)OCc1ccccc1 (stereo not given)	-0.348	-0.171 (inactive)	0.908 (inactive)	1.39 (inactive)	0.716 (inactive)	0.298	0.0442	-0.327	0.285	-0.699	-1.14 (inactive)	0.125	0.395 (inactive)	0.896 (inactive)	0.808 (inactive)	0.484 (inactive)	-0.495	-0.343 (inactive)	-1.52 (inactive)	1.31
[N-]=[N+]=NCc1ccccc1C[C@]1(C(=O)NCc2ccccc2)COC(c2ccc(OCCCO)cc2)=N1	-0.0113	-5.27 (inactive)	0.664 (inactive)	1.72 (inactive)	0.232 (inactive)	0.469	0.0301	-0.328	0.784	-1.13	0.104 (inactive)	-0.373	28.9 (active)	24.6 (active)	4.42 (inactive)	2.78 (inactive)	-0.153	-2.28 (inactive)	-0.958 (inactive)	-1.81
O=C1O[C@@H](c2ccccc2)[C@@H](c2ccccc2)N2[C@@H](c3ccc(O)cc3)[C@]3(C(=O)Nc4ccc(C#CCCO)cc43)[C@@H](C(=O)N3CCCCCCC3)[C@H]12	0.409	-0.915 (inactive)	-0.547 (inactive)	-0.114 (inactive)	-0.394 (inactive)	1.55	1.46	1.37	1	0.887	-0.681 (inactive)	2.4	1.27 (inactive)	0.654 (inactive)	-0.69 (inactive)	0.541 (inactive)	-0.364	1.15 (inactive)	0.277 (inactive)	1.47

From PubChem BioAssay
